Only some compounds are listed: those with a hit (about 4.5% of all), similar ones and a draw of the others.
ssDAF12 agonist: activates DAF-12 receptor from parasite S. stercoralis; AID 652126; activation, % at 6.8 µM; actives 1% (n = 370,000); HEK293 ssDAF-12/GRIP1 lit1-tk-luc reporter, luminescence; % of 3 µM dafachronic acid response;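 active means activation above the mean over all tested compounds plus 3 SD, cut at about 0.9% in these data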
GAA850 FXN act: increases GAA850 frataxin promoter reporter activity; HEK293 lucGAA850 FXN promoter luciferase reporter, 24 h; percent of 10 µM SAHA response; activation, % at 6 µM; actives 0.56% (n = 360,000); AID 540364;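 active means activation above the average of all compounds screened plus 3 SD, cutoff fixed separately per campaign, cut at about 7.5% in these data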
hcDAF12 agonist: activators of H. contortus DAF-12 nuclear receptor | HEK293 hcDAF-12 lit1-tk-luc reporter, luminescence; 0% DMSO, 100% Δ7-dafachronic acid | activation, % at 6.8 µM | actives 1.4% (n = 370,000) | AID 652067;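 active means activation above the mean of all tested compounds plus 3 SD, cut at about 5.5% in these data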
DAX1 inh-1: inhibitors of human orphan nuclear receptor DAX1 (NR0B1); inhibition, % at 6.75 µM; HEK293 Gal4-DAX1 luciferase reporter, luminescence; AID 504766; actives 0.99% (n = 340,000); P51843;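 active means inhibition above the mean over all tested compounds plus 3 SD, cut at about 4.2% in these data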;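 further: inhibition shows as a rise in luminescence from relieved DAX1 repression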
Target sequence (P51843 207-470 limits assumed): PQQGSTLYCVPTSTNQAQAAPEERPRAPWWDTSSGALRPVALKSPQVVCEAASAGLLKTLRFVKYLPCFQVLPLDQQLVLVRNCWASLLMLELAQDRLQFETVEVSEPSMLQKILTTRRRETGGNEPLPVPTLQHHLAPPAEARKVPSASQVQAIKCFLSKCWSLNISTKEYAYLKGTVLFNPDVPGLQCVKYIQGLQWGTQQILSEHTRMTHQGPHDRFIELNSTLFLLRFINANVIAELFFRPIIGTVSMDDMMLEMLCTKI
DAX1 inh-2: blocks DAX1 repression of SF-1 activated StAR promoter. HEK293T StAR-luciferase reporter, SF-1/DAX-1 repression relief. inhibition, % at 6.8 µM. actives 1.1% (n = 370,000). AID 652010;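 active means inhibition above the mean over all tested compounds plus 3 SD, cut at about 3.6% in these data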;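 further: higher inhibition means more luminescence from relief of DAX-1 repression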
hgDAF12 agonist: activates the H. glycines DAF-12 receptor ligand-binding domain. HEK293 GAL4-hgDAF12 UAS-luciferase reporter, agonist luminescence; normalized to butyrate control. activation, % at 6.8 µM. actives 1.8% (n = 370,000). AID 687014;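 active means activation above a cutoff set at the mean of all screened compounds plus 3 SD, cut at about 10% in these data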
Numbers stand for hits; 0 = inactive; - = not tested or not shown.

SMILES	ssDAF12 agonist	GAA850 FXN act	hcDAF12 agonist	DAX1 inh-1	DAX1 inh-2	hgDAF12 agonist
CC(=Nc1ccccc1)C1=C(O)CC(C)(C)CC1=O	0	0	0	0	0	0
CC(C)(C)SCCNC(=O)COc1ccc(Cl)cc1	0	0	0	0	0	0
COc1ccc(C(=O)NCCC2=CCCCC2)cc1OC	0	0	0	0	0	0
CCOC(=O)[C@]12CCCCC/C=C\1N(CCc1ccc(Cl)cc1)C(=O)[C@H]2CC(=O)N1CCC(c2ccccc2)CC1	0	-	0	-	0	0
CC(C)(C)c1ccc(/C=C/C(=O)N2CCCCC2)cc1	0	0	0	0	3.7	11.4
COC(=O)[C@]12C[C@H](CC(=O)NCc3ccc(C)o3)C(=O)N(Cc3ccco3)C1=C[C@H](C(C)C)O[C@@H]2C1CC1	0	-	0	-	0	0
C=CCNC(=O)/C(C#N)=C/c1ccccc1OCc1ccc(C(=O)OC)cc1	0	0	0	0	0	0
C=Cc1ccc(C(=O)N(Cc2ccc(F)cc2)C(C(=O)N(C)C2CCCC2)c2ccc(OC)c(OC)c2)cc1 (stereo unspecified)	0	-	0	-	0	0
CCC1COC(c2cccn2Cc2ccccc2Cl)=N1 (stereo unspecified)	0	0	0	5.9	0	0
COc1ccc(NC(=O)Nc2cccc(C)n2)c(OC)c1	0	0	0	0	0	0
Cc1ccccc1CNC(=O)Nc1ccc(Cl)cc1	0	0	0	5.5	0	0
CCOC(=O)N1CCN(C(=O)CCn2nc(-c3ccccc3)ccc2=O)CC1	0	0	0	4.8	0	0
Cn1c(SCc2ccccc2)nnc1-c1ccc(O)cc1	0.9	0	0	0	0	0
O=c1c2sc(-c3ccccc3)cc2nc2n1CCC2	0.9	0	5.8	0	4.3	13
Cc1csc(SC(C)C(=O)NCC2CCCCC2)n1 (stereo unspecified)	1.0	0	0	0	0	0
CC(Sc1ncn[nH]1)C(=O)c1c(N)n(C)c(=O)n(C)c1=O (stereo unspecified)	0	0	0	0	0	0
COc1cccc(NC(=O)Nc2ccc3c(c2)CCC3)c1	0	0	0	0	4.1	11.7
O=C(CSc1ccsc1[N+](=O)[O-])NCc1ccccc1	0.9	0	6.5	0	0	0
N=C1SC(c2ccccc2)C(=O)N1c1ncc(Cc2ccccc2)s1 (stereo unspecified)	0	0	0	0	0	13
c1ccc(-n2nnc(-c3cccnc3)n2)cc1	0	0	0	0	0	11
CCCN(CC(=O)Nc1ccc(NC(C)=O)cc1)CC(=O)Nc1ccc(F)c(F)c1F	0	0	0	4.6	0	0
CCCCn1cnc2c(oc3ccccc32)c1=O	0	0	0	0	0	12
CN1CCC(CC(C(=O)N2CCCC2)(c2ccccc2)c2ccccc2)C1 (stereo unspecified)	0	0	0	0	0	0
S=C(Nc1ccc(Cl)cc1Cl)N1CCCCC1	0	0	5.8	0	0	0
Cc1cc(C)cc(-c2nc(-c3ccncc3)no2)c1	0	0	0	0	0	0
SMILES	ssDAF12 agonist	GAA850 FXN act	hcDAF12 agonist	DAX1 inh-1	DAX1 inh-2	hgDAF12 agonist
COc1ccc(CSc2nnc3[nH]c(=O)cc(N)n23)cc1	3.7	0	0	0	0	0
CCCCN(C)CCNC(=O)c1ccc(Cn2c(=S)[nH]c3ccc(Br)cc3c2=O)cc1	0	0	0	0	4.0	0
O=[N+]([O-])c1cccc(-n2nnnc2CNCc2ccccc2)c1	0	0	0	5.7	0	0
CCc1ccc2nc(NC(=O)c3cc(C)on3)sc2c1	0	0	0	0	0	12
CC(C)C[C@@H](CO)N1Cc2nnn(Cc3ccccc3)c2-c2ccccc2S1(=O)=O	0	-	0	-	0	0
CCN(C(=O)COc1ccc(F)cc1Br)c1c(N)n(Cc2ccccc2)c(=O)[nH]c1=O	0	0	0	0	0	0
CC(C)(C)c1ccc(OCC(=O)NCC(c2cccs2)N2CCOCC2)cc1 (stereo unspecified)	0	0	0	0	4.3	0
Cc1ccc2nsnc2c1NC(=O)c1cccnc1Cl	10	0	0	0	0	0
CCCCCCCCNC(=O)C1CSCCS(=O)(=O)N1Cc1ccc(F)cc1 (stereo unspecified)	0	-	0	-	0	0
CCN1C(=O)/C(=C\N(C)C)S/C1=N\S(=O)(=O)c1ccc(C)cc1	0	0	0	0	0	0

Bioassay records from PubChem.
